In the supplement of paper PMC10849652:
About 7,900 targets were measured; listed, in parts, are those with a hit and a random draw of the rest. About 0.6% of all pairs of compound and target were hits.

Experiments:
Test in all cases: log2 fold change, soluble protein after heating vs DMSO (PISA); higher = thermal stabilisation; K562 cells, 10 uM, 30 min; active = over 0.2 and 3.5 SD of the protein, either way, in both replicates (recomputed)
[1] = compound: C#Cc1cccc(Nc2ncnc3cc(OCCOC)c(OCCOC)cc23)c1 [erlotinib]
In short: (§1)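 K562 cells at 2×10^6 cells/mL were treated for 30 min with 10 μM compound, and aliquots were heated for 3 min over 48°C-58°C before pooling. Extraction used PBS with 0.5% NP-40 at 4°C, and soluble protein was the supernatant after 21,000xg for 90 min, measured by TMTpro 16plex LC-MS/MS with channel sums equalised. Thermal stability values, relative to control samples and from duplicates, are log2 fold changes.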

[2] = compound: C/C(=N\NC(=O)C1=CC(=CC=C1)S(=O)(=O)N2CCOCC2)/C3=C(C=CC(=C3)Cl)O
In short: as §1

[3] = compound: C1=CC(=C(C=C1Cl)C2=NC3=NC=CN=C3C(=N2)NC4=CC=NC=C4)F
In short: as §1

[4] = compound: C1=CC(=CC=C1C2=NC3=C(N2)C=C(C=C3)C(=O)N)OC4=CC=C(C=C4)Cl
In short: as §1

[5] = compound: C1=CC2=C(C=CC(=C2)/C=C\3/C(=O)NC(=NCC4=CC=CS4)S3)N=C1
In short: as §1

[6] = compound: C1=CC2=NC=CN=C2C=C1/C=C/3\C(=O)NC(=O)S3
In short: as §1

[7] = compound: C1=CC=C(C=C1)C2=NC(=C(N2)C3=CC=NC=C3)C4=CC(=C(C=C4)Cl)O
In short: as §1

[8] = compound: C1=CC=C2C(=C1)C3=NNC4=CC=CC(=C43)C2=O
In short: as §1

[9] = compound: C1CCN(C1)C(=O)NC2=CC=CC(=C2)NC3=NC=C(C(=N3)NCCC4=CN=CN4)Br
In short: as §1

[10] = compound: C1CN(CCC1(CC2=CC=C(C=C2)Cl)N)C3=NC=NC4=C3C=CN4
In short: as §1

Measured: log2 fold change

STK4 (UniProt Q13043)
active: [8] -0.208
inactive: [1] -0.017 | [2] 0 | [3] -0.02 | [4] 0.003 | [5] 0.04 | [6] -0.02 | [7] -0.009 | [9] -0.025 | [10] 0.025

TBC1D23 (UniProt Q9NUY8)
inactive: [1] 0.043 | [2] 0.012 | [3] 0.047 | [4] 0.067 | [5] 0.071 | [6] 0.021 | [7] -0.032 | [8] -0.054 | [9] -0.036 | [10] -0.025

SURF1 (UniProt Q15526)
UniProt Q15526, sequence (Q15526 whole entry, looked up): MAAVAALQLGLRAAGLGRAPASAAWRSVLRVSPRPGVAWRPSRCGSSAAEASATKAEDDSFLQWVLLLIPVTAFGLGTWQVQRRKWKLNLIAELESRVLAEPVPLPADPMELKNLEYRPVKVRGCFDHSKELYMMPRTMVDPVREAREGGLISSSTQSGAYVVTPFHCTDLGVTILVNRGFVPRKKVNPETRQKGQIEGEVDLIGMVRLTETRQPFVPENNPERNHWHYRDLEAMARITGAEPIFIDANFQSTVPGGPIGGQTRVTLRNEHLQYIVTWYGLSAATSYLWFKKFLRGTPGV
inactive: [1] 0.021 | [2] -0.036 | [3] 0.051 | [4] -0.026 | [5] -0.045 | [6] 0.055 | [7] 0.056 | [8] 0.017 | [9] -0.141 | [10] 0

SLK isoform 2 (UniProt Q9H2G2)
inactive: [1] -0.023 | [2] 0.083 | [3] -0.098 | [4] -0.001 | [5] 0.043 | [6] 0.075 | [7] -0.135 | [8] -0.047 | [9] -0.028 | [10] -0.057

TK1 (UniProt P04183)
inactive: [1] -0.029 | [2] 0.004 | [3] 0.044 | [4] 0.017 | [5] -0.02 | [6] -0.012 | [7] -0.03 | [8] -0.011 | [9] -0.028 | [10] 0.046

TJP2 isoform 7 (UniProt Q9UDY2)
inactive: [1] 0.116 | [2] 0.06 | [3] -0.042 | [4] 0.006 | [5] 0.029 | [6] -0.201 | [7] 0.008 | [8] -0.006 | [9] -0.08 | [10] 0.001

SPTBN1 (UniProt Q01082)
inactive: [1] 0.003 | [2] 0.067 | [3] -0.065 | [4] 0.011 | [5] 0.03 | [6] 0.046 | [7] 0.021 | [8] -0.055 | [9] -0.067 | [10] -0.071

TIMM21 (UniProt Q9BVV7)
inactive: [1] 0.026 | [2] 0.068 | [3] 0.004 | [4] -0.008 | [5] 0.035 | [6] -0.001 | [7] -0.001 | [8] 0.081 | [9] -0.002 | [10] 0.021

TFB2M (UniProt Q9H5Q4)
UniProt Q9H5Q4, sequence (Q9H5Q4 whole entry, looked up): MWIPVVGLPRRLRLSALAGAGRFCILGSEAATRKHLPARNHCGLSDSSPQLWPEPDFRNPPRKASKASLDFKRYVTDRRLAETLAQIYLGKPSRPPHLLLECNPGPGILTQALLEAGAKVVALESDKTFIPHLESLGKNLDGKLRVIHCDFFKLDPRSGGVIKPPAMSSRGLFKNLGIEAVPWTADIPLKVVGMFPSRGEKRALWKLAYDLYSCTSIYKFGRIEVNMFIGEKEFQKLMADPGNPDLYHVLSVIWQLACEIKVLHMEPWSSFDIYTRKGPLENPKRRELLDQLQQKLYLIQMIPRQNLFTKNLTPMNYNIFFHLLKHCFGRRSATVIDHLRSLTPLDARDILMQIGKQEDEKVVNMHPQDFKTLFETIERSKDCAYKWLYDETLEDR
inactive: [1] 0.007 | [2] 0.094 | [3] 0.037 | [4] -0.043 | [5] 0.016 | [6] 0.019 | [7] -0.022 | [8] -0.019 | [9] 0.002 | [10] 0.007

SP3 (UniProt Q02447)
inactive: [1] 0.034 | [2] -0.028 | [3] 0 | [4] 0.059 | [5] 0.003 | [6] -0.051 | [7] -0.053 | [8] -0.066 | [9] -0.065 | [10] -0.1

TIAL1 isoform 2 (UniProt Q01085)
inactive: [1] 0.013 | [2] -0.004 | [3] 0.002 | [4] 0 | [5] 0.02 | [6] 0.008 | [7] -0.026 | [8] 0.018 | [9] 0.032 | [10] -0.004

TMBIM1 (UniProt Q969X1)
UniProt Q969X1, sequence (Q969X1 whole entry, looked up): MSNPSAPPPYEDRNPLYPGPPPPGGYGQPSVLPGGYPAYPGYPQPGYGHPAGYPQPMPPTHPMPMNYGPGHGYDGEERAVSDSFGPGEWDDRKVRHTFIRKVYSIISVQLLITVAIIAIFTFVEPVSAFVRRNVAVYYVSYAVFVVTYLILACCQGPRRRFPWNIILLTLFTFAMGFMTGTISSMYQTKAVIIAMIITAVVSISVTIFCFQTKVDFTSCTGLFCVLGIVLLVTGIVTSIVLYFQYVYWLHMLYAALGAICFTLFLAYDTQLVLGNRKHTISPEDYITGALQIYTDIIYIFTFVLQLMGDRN
active: [7] 0.517
inactive: [1] 0.092 | [2] -0.139 | [3] 0.122 | [4] -0.017 | [5] 0.198 | [6] -0.025 | [8] -0.069 | [9] 0.172 | [10] 0.049

TECR (UniProt Q9NZ01)
inactive: [1] -0.02 | [2] 0.042 | [3] 0.036 | [4] -0.059 | [5] 0.018 | [6] 0.024 | [7] 0.067 | [8] -0.059 | [9] 0.072 | [10] 0.045

STRN (UniProt O43815)
UniProt O43815, sequence (O43815 whole entry, looked up): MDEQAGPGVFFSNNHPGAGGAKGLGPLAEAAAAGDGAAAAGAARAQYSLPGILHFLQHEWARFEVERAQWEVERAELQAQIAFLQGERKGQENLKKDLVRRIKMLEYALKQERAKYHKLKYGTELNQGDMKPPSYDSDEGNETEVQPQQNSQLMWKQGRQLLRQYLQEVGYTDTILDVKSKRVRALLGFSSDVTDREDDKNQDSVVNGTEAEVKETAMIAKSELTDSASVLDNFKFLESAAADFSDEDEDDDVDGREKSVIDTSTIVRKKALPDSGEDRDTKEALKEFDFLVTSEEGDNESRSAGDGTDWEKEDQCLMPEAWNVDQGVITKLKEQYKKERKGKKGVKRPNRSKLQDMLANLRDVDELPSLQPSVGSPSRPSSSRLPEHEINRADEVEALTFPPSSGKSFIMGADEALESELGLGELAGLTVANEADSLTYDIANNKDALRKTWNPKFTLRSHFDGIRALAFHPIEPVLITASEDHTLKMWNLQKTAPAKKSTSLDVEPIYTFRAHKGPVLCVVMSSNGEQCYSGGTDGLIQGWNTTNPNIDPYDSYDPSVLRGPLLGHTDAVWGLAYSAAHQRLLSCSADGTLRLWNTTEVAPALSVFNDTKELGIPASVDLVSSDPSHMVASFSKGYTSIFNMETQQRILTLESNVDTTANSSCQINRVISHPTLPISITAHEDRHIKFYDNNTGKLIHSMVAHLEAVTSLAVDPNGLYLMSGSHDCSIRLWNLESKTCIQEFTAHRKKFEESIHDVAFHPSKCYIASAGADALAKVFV
active: [7] 0.213
inactive: [1] -0.03 | [2] 0 | [3] 0.033 | [4] 0.013 | [5] -0.008 | [6] 0.005 | [8] 0.025 | [9] -0.124 | [10] 0.053

SLC4A2 (UniProt P04920)
UniProt P04920, sequence (P04920 whole entry, looked up): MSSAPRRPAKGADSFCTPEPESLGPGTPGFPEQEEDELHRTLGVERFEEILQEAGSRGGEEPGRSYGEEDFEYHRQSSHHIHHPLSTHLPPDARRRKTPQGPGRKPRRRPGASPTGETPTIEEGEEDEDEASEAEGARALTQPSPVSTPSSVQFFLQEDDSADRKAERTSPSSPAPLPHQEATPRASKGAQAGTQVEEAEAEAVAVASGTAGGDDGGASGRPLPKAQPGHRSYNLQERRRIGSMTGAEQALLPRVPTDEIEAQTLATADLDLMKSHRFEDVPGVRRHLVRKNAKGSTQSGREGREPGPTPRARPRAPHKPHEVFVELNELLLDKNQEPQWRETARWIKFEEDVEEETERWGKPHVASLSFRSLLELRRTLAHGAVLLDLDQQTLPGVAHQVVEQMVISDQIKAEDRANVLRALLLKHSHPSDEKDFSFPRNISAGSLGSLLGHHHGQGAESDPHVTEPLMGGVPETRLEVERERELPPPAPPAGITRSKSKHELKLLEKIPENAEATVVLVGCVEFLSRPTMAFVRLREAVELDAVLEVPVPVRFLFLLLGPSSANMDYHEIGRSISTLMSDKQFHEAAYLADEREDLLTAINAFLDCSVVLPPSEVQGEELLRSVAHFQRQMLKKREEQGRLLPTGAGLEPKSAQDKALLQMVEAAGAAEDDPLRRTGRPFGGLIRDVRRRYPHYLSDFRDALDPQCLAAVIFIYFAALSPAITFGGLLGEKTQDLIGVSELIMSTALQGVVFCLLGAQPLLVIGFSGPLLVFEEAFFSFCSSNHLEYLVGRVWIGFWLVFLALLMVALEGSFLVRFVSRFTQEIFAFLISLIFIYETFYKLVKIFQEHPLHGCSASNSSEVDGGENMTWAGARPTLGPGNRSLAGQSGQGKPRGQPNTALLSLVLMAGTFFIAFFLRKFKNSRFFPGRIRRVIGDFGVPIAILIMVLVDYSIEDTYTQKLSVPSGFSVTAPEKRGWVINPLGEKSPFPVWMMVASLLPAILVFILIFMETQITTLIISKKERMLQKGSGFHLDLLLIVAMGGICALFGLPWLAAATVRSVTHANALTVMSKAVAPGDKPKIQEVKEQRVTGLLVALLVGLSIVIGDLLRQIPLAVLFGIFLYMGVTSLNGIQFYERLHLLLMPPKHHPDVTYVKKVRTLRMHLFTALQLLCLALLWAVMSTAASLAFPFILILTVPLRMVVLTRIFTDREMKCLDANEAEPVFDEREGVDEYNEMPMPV
inactive: [1] 0.015 | [2] 0.073 | [3] -0.062 | [4] 0.047 | [5] 0.076 | [6] 0.047 | [7] 0.043 | [8] -0.026 | [9] -0.023 | [10] 0.002

TIMM10B (UniProt Q9Y5J6)
UniProt Q9Y5J6, sequence (Q9Y5J6 whole entry, looked up): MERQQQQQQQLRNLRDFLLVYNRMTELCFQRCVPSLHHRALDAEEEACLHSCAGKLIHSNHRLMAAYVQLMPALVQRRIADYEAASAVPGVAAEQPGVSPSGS
inactive: [1] 0.299 | [2] 0.135 | [3] 0.191 | [4] -0.189 | [5] 0.216 | [6] 0.048 | [7] 0.042 | [8] 0.543 | [9] -0.143 | [10] -0.051

TIMM10 (UniProt P62072)
inactive: [1] -0.109 | [2] -0.021 | [3] 0.137 | [4] -0.011 | [5] 0.044 | [6] 0.051 | [7] 0.072 | [8] 0.029 | [9] -0.014 | [10] -0.016

SMAP (UniProt O00193)
inactive: [1] -0.006 | [2] 0.026 | [3] 0.119 | [4] 0.017 | [5] -0.063 | [6] 0.073 | [7] -0.012 | [8] 0.015 | [9] 0.006 | [10] 0.047

TMBIM6 isoform 2 (UniProt P55061)
UniProt P55061, sequence (P55061 whole entry, looked up): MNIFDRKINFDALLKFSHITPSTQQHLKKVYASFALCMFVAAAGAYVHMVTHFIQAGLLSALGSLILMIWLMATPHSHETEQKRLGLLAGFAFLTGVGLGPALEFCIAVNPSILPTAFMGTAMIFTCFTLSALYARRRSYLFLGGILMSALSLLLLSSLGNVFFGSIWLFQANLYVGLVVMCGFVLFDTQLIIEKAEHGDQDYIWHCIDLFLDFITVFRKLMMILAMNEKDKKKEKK
inactive: [1] -0.019 | [2] 0.029 | [3] 0.051 | [4] -0.062 | [5] 0.067 | [6] 0.076 | [7] 0.019 | [8] -0.07 | [9] 0.026 | [10] -0.01

SMG1 (UniProt Q96Q15)
inactive: [1] 0.012 | [2] 0.101 | [3] 0.066 | [4] -0.012 | [5] -0.029 | [6] 0 | [7] -0.088 | [8] 0.049 | [9] -0.054 | [10] 0.066

TCERG1 (UniProt O14776)
inactive: [1] 0.072 | [2] 0.154 | [3] 0.152 | [4] -0.017 | [5] 0.067 | [6] -0.022 | [7] 0.015 | [8] 0.027 | [9] -0.104 | [10] -0.029

SRC isoform 2 (UniProt P12931)
inactive: [1] -0.014 | [2] -0.034 | [3] -0.006 | [4] 0.153 | [5] 0.088 | [6] 0.022 | [7] 0.036 | [8] -0.049 | [9] -0.073 | [10] -0.025

SPCS2 (UniProt Q15005)
UniProt Q15005, sequence (Q15005 whole entry, looked up): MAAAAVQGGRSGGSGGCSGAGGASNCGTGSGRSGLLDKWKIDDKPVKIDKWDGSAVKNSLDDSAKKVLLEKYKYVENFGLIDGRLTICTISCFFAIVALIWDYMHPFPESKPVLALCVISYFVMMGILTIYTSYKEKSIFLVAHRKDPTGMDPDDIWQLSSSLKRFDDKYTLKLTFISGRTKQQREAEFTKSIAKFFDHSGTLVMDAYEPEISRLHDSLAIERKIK
inactive: [1] -0.022 | [2] 0.015 | [3] 0.077 | [4] -0.043 | [5] 0.011 | [6] 0.029 | [7] -0.004 | [8] -0.08 | [9] -0.005 | [10] 0.001

SMPD4 isoform 4 (UniProt Q9NXE4)
inactive: [1] 0.073 | [2] 0.064 | [3] -0.034 | [4] 0.005 | [5] 0.098 | [6] 0.158 | [7] -0.021 | [8] -0.076 | [9] 0.023 | [10] -0.011

SPTBN4 (UniProt Q9H254)
inactive: [1] 0.29 | [2] 0 | [3] -0.045 | [4] 0.078 | [5] 0.066 | [6] -0.027 | [7] 0.035 | [8] 0.061 | [9] 0.066 | [10] -0.05

STK26 (UniProt Q9P289)
inactive: [1] 0.058 | [2] -0.014 | [3] 0.195 | [4] -0.014 | [5] -0.008 | [6] 0.124 | [7] -0.015 | [8] -0.08 | [9] 0.023 | [10] 0.02

SLC27A2 (UniProt O14975)
inactive: [1] 0 | [2] 0.057 | [3] 0.054 | [4] 0.032 | [5] 0.101 | [6] 0.005 | [7] 0.108 | [8] 0.018 | [9] -0.001 | [10] 0.035

SPPL2B (UniProt Q8TCT7)
inactive: [1] 0.021 | [2] -0.112 | [3] -0.039 | [4] 0.044 | [5] 0.081 | [6] 0.048 | [7] 0.003 | [8] -0.072 | [9] -0.041 | [10] 0.038

SPART (UniProt Q8N0X7)
UniProt Q8N0X7, sequence (Q8N0X7 whole entry, looked up): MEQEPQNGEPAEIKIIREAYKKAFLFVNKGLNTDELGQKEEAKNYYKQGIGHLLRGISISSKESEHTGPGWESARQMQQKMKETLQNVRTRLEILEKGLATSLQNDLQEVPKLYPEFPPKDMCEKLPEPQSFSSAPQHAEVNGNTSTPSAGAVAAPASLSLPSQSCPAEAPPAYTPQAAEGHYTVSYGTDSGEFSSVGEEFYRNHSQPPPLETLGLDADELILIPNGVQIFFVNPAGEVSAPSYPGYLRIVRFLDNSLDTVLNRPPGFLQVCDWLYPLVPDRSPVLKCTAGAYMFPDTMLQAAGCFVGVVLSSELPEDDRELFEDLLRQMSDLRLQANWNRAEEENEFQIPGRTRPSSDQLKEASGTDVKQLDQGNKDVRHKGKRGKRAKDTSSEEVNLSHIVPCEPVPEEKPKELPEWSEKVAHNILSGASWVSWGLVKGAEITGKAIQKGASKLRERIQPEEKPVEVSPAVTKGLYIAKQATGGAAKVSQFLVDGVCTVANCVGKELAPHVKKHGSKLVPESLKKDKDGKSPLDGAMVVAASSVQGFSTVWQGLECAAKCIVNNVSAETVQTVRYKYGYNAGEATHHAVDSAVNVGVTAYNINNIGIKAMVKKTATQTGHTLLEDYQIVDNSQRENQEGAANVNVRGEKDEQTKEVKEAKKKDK
inactive: [1] 0.024 | [2] 0.008 | [3] 0.057 | [4] 0.008 | [5] 0.07 | [6] 0.002 | [7] -0.008 | [8] -0.014 | [9] -0.033 | [10] -0.055

SNRNP40 (UniProt Q96DI7)
UniProt Q96DI7, sequence (Q96DI7 whole entry, looked up): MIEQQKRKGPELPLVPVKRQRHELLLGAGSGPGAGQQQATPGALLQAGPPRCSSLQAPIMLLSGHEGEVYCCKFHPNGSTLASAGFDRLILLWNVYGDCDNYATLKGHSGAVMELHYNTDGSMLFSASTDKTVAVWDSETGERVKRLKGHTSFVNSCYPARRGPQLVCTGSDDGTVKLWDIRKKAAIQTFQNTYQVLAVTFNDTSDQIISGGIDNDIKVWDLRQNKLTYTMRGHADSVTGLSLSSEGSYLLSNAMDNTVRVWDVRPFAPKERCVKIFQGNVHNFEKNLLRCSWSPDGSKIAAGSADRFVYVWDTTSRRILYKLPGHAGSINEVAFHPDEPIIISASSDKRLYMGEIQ
inactive: [1] -0.048 | [2] -0.012 | [3] -0.111 | [4] 0.037 | [5] -0.007 | [6] 0.049 | [7] -0.024 | [8] -0.005 | [9] 0 | [10] 0.008

SLC30A10 (UniProt Q6XR72)
inactive: [1] 0.033 | [2] 0.068 | [3] -0.06 | [4] 0.001 | [5] 0.077 | [6] 0.008 | [7] 0.025 | [8] -0.003 | [9] -0.054 | [10] 0.115

SLC7A6OS (UniProt Q96CW6)
UniProt Q96CW6, sequence (Q96CW6 whole entry, looked up): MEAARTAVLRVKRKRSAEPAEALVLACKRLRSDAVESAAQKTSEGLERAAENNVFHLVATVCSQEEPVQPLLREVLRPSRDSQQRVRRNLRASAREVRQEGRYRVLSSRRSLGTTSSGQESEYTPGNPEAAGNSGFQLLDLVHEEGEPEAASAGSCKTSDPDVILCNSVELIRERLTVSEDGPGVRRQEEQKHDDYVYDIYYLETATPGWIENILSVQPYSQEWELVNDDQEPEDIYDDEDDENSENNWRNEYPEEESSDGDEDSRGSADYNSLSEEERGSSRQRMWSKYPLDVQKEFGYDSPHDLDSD
inactive: [1] -0.015 | [2] 0.018 | [3] 0.035 | [4] -0.039 | [5] 0.007 | [6] 0.042 | [7] 0.045 | [8] -0.025 | [9] -0.015 | [10] 0.022
